According to PubChem BioAssay:
Unmarked numbers belong to inactive results. Some of the results follow. Calls of active or inactive are those of the source.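 The calls were made as follows, unless noted: active = mean inhibition of the triplicate above the hit cutoff set for the earlier primary screen (cut at about 25% in these data); inactive = the rest.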

What was measured:
[1] = biological target: Insulin-degrading enzyme (Homo sapiens) (UniProt P14735); assay: cellular IDE Abeta-cleavage inhibition – fluorescence polarization, HEK cells, FAbetaB substrate, confirmation (AID 435028;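 active = mean inhibition across triplicate wells above the cutoff set by the earlier primary insulin-degrading enzyme screen, cut at about 16% in these data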;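 also: 0% = DMSO wells and 100% = 60 µM reference IDE inhibitor Ii1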); conditions: at 5.59 µM, stronger effect = higher value
[2] = HEK cell viability loss – luminescence, cytotoxicity control for IDE inhibitor project (AID 449730; in the data active = inhibition above about 22%;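 also: 0% = vehicle wells and 100% = reference cytotoxic drug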); conditions: HEK293 cytotoxicity, ATP luminescence; at 5.59 µM; stronger effect = higher value
[3] = biological target: Protein-arginine deiminase type-4 (Homo sapiens) (UniProt Q9UM07); assay: protein arginine deiminase 4 blockade, retest – biochemical, fluorescence polarization, confirmation (AID 488796;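 active = mean inhibition across replicates above the hit cutoff set by the earlier primary screen, cut at about 15% in these data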;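 also: inhibitors block active-site labeling by the probe so polarization falls; 0% = PAD4 with probe and DMSO and 100% = probe without PAD4 enzyme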); conditions: recombinant PAD4, RCA probe fluorescence polarization; at 6.36 µM; stronger effect = higher value
[4] = biological target: Nuclear receptor coactivator 3 (Homo sapiens) (UniProt Q9Y6Q9); assay: NCOA3 GAL4-fusion reporter inhibition – cell-based, luminescence, quadruplicate, confirmation (AID 588792;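 active = mean inhibition over 43.08%, the solvent-only control mean plus 3 SD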;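 also: 0% = DMSO treated cells and 100% = gossypol at 36 µM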); conditions: HEK293 GAL4-SRC3 luciferase reporter, at 3.6 µM, stronger effect = higher value
[5] = tested on: transactivating tegument protein VP16 (Human herpesvirus 1), Gal4-VP16 luciferase reporter; assay: repression of VP16-driven luciferase reporter – cell-based, luminescence, high throughput, counter-screen for SRC3 inhibitor project (AID 588794; in the data active = inhibition above about 30%); conditions: mammalian cells, at 3.6 µM, stronger effect = higher value
[6] = tested on: transactivating tegument protein VP16 (Human herpesvirus 1); assay: compounds suppressing VP16-driven luciferase signal – cell-based, luminescence, single concentration, counter-screen for SRC2 inhibitor project (AID 652007; in the data active = inhibition above about 36%); conditions: cell-based VP16 transactivation luciferase reporter, at 8.9 µM, stronger effect = higher value
[7] = biological target: Nuclear receptor coactivator 2 (Homo sapiens) (UniProt Q15596); assay: inhibition of GAL4-SRC2 driven luciferase expression – cell-based, luminescence, HEK293, triplicate, confirmation (AID 652008;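 active = mean inhibition above 46.5%, the solvent-only control mean plus 3 SD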;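 also: 0% = DMSO-treated cells and 100% = Gossypol at 36 µM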); conditions: HEK293 GAL4-SRC2 luciferase reporter, at 8.9 µM, stronger effect = higher value
[8] = VP16-driven transactivation reporter suppression – cell-based, luminescence, HEK293, counter-screen for COUP-TFII antagonist project (AID 687007; in the data active = inhibition above about 13%); conditions: HEK293 Gal4-VP16 luciferase reporter, at 8.5 µM, stronger effect = higher value
[9] = biological target: COUP transcription factor 2 (Homo sapiens) (UniProt P24468); assay: retest of COUP-TFII reporter suppressors – cell-based, luciferase reporter, HEK293, triplicate, confirmation (AID 687008;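 active = mean inhibition over three repeats above a set limit taken from the earlier primary screen, cut at about 38% in these data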;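 also: 100% = cells given the luciferase reporter alone without the COUP-TF2 vector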); conditions: HEK293 NGFI-A luciferase reporter, luminescence; at 8.5 µM; stronger effect = higher value
[10] = biological target: Photoreceptor-specific nuclear receptor (Homo sapiens) (UniProt Q9Y5X4); assay: retest of NR2E3-NCOR disrupting agonists – cell-based, luminescence, CHO-S two-hybrid, confirmation (AID 624378;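 active = average inhibition above a cutoff equal to the mean inhibition of all tested compounds plus one SD, cut at about 70% in these data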;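 also: 0% = DMSO in NR2E3 cells and 100% = DMSO in cells lacking NR2E3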); conditions: CHO-S mammalian two-hybrid NR2E3-NCOR, luciferase luminescence; at 3.98 µM; stronger effect = higher value
[11] = nonselective effects on VP16 transactivation – cell-based, luminescence, CHO-S, high throughput, counter-screen for NR2E3 agonist project, confirmation (AID 624379;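 active = mean inhibition above a cutoff equal to the average over all tested compounds plus one standard deviation, cut at about 70% in these data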;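 also: 0% = DMSO with VP16-transfected cells and 100% = DMSO with cells lacking VP16; higher means less reporter light so more repression of VP16 activity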); conditions: CHO-S GAL4-VP16 luciferase reporter, at 3.98 µM, stronger effect = higher value
[12] = biological target: Platelet-activating factor acetylhydrolase (Homo sapiens) (UniProt Q13093); assay: inhibition of plasma PAF acetylhydrolase – biochemical, fluorescence polarization, human, confirmation (AID 463230); conditions: recombinant pPAFAH, FP-Rh probe fluorescence polarization; at 3.39 µM; stronger effect = higher value;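 also: 0% = enzyme with DMSO and 100% = wells lacking pPAFAH enzyme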
[13] = biological target: Platelet-activating factor acetylhydrolase IB subunit alpha1 (Homo sapiens) (UniProt Q15102); assay: inhibition of PAF acetylhydrolase 1B subunit 3 – biochemical, fluorescence polarization, human, confirmation (AID 493032;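 active = average inhibition over triplicate runs above the hit cutoff set in the earlier primary screen, cut at about 25% in these data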;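 also: 0% = enzyme with DMSO and 100% = wells lacking PAFAH1B3 protein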); conditions: recombinant PAFAH1B3, FP-Rh activity-based probe, at 3.39 µM, stronger effect = higher value
[14] = biological target: Toll-like receptor 9 (Homo sapiens) (UniProt Q9NR96); assay: disruptors of TLR9 binding to MyD88 – cell-based, CHO, BLA complementation, fluorescence, triplicate, confirmation (AID 540250;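 active = mean inhibition across three repeats above about 21% taken from the earlier screen, limit read from the data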;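 also: blue over green emission ratio reports constitutive TLR9 MyD88 association via BLA complementation; 0% = DMSO vehicle wells and 100% = clavulanate BLA inhibitor wells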); conditions: CCF4 FRET ratio, at 4.98 µM, stronger effect = higher value
[15] = BLA reporter readout interference – cell-based, fluorescence, artefact control for TLR9-MyD88 binding inhibitor project (AID 540251;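 active = mean inhibition above a 50% cutoff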;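 also: counterscreen of TLR9-MyD88 hits on CMV-driven BLA in CHO-K1 cells; 0% = DMSO alone and 100% = clavulanate blocking BLA; higher means less blue over green ratio so more BLA blockade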); conditions: CHO-BLA cells, CCF4 FRET ratio, at 4.98 µM, stronger effect = higher value
[16] = CHO cell viability loss – luminescence, single concentration, cytotoxicity control for TLR9-MyD88 binding inhibitor project (AID 588336; in the data active = inhibition above about 11%); conditions: TLR9-MyD88 CHO cells cytotoxicity, at 4.98 µM, stronger effect = higher value
[17] = biological target: Receptor-interacting serine/threonine-protein kinase 2 (Homo sapiens) (UniProt O43353); assay: inhibitors of RIPK2 association with NOD2 – fluorescence, CHO cells, BLA complementation, triplicate, confirmation (AID 624370;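 active = mean inhibition across replicates above a set limit taken from the earlier primary screen, cut at about 21% in these data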;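 also: 0% = DMSO-only wells and the high end = clavulanate BLA-blocked wells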); conditions: CCF4 FRET, at 4.98 µM, stronger effect = higher value
[18] = BLA reporter readout interference – cell-based, CHO-K1 CMV-bla, CCF4 FRET, fluorescence, artefact control for NOD2-RIPK2 interaction inhibitor project, confirmation (AID 624371;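 active = mean inhibition above the low-control mean inhibition plus three low-control SD, cut at about 11% in these data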;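 also: 0% = DMSO only wells and 100% = clavulanate high control wells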); conditions: CCF4 FRET ratio, counterscreen, at 4.98 µM, stronger effect = higher value
[19] = biological target: Serine protease HTRA1 (Homo sapiens) (UniProt Q92743); assay: confirming inhibition of human HTRA1 – biochemical, fluorescence polarization, confirmation (AID 540248;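 active = mean inhibition over three repeats above a set limit taken from the earlier primary screen, cut at about 37% in these data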;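 also: 0% = HTRA1 with DMSO and 100% = wells lacking HTRA1; inhibitors block probe binding so polarization drops and inhibition rises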); conditions: recombinant HTRA1, FP-rhodamine activity-based probe, at 5.96 µM, stronger effect = higher value
[20] = biological target: Oxysterols receptor LXR-beta (Homo sapiens) (UniProt P55055); assay: nonspecific reporter activation via LXR – cell-based, luminescence, HEK293, H. contortus campaign, counter-screen for hcDAF-12 agonist project, confirmation (AID 743027;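 active = mean percent activation of the reporter above a cutoff set as the average over tested compounds plus their standard deviation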); conditions: HEK293 Gal4-LXR tk-luc reporter, 24 h, at 6.8 µM, stronger effect = higher value, normalized: DMSO 0%, positive control 100%
[21] = tested on: Nuclear hormone receptor DAF-12 (Haemonchus contortus); assay: hcDAF-12 luciferase reporter activation, retest – cell-based, luminescence, HEK293, lit1-tk-luc, triplicate, confirmation (AID 743032;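 active = mean activation across triplicate tests above the threshold derived from the earlier primary screen, cut at about 5.5% in these data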;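 also: 0% = DMSO only wells and 100% = 3 µM Δ7-dafachronic acid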); conditions: HEK293 hcDAF-12 lit1-tk-luc reporter, at 6.8 µM, stronger effect = higher value, % of Δ7-dafachronic acid response
[22] = tested on: DAF-12 nuclear receptor (Heterodera glycines), GAL4-LBD fusion; assay: hgDAF-12 GAL4 fusion reporter activation, retest – cell-based, luminescence, HEK293, GAL4-LBD fusion, confirmation (AID 743050;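 active = mean activation over triplicate wells above the hit cutoff derived from the earlier primary screen, cut at about 11% in these data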;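 also: 0% = DMSO low control and 100% = 2 mM sodium butyrate high control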); conditions: HEK293 GAL4-hgDAF12 luciferase reporter, agonist mode; at 6.8 µM; stronger effect = higher value; percent of butyrate response
[23] = biological target: Oxysterols receptor LXR-beta (Homo sapiens) (UniProt P55055); assay: nonspecific reporter activation via LXR – cell-based, luminescence, HEK293, H. glycines campaign, counter-screen for hgDAF-12 agonist project, confirmation (AID 743051;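 active = mean activation of the triplicate above a set limit carried over from the primary screen, none filed active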); conditions: HEK293 Gal4-LXR luciferase reporter, 24 h; at 6.8 µM; stronger effect = higher value
[24] = reduced OD of T4-infected AddAB+ E. coli – absorbance, E. coli V3065, T4 phage, triplicate, AddAB inhibitor project, confirmation (AID 488942;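 active = mean inhibition above a set limit taken from the earlier primary screen, cut at about 13% in these data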;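 also: higher means less bacterial growth since AddAB block lets phage replicate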); conditions: E. coli V3065 expressing H. pylori AddAB, at 11.9 µM, stronger effect = higher value, T4 phage with gene 2 nonsense mutations
[25] = reduced OD of phage-infected RecBCD+ V66 E. coli – absorbance, mutant T4 phage, counter-screen for AddAB inhibitor project (AID 488955;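 active = mean inhibition above the mean of solvent-only control wells plus 3 SD, cut at about 4% in these data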;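 also: optical density read after an 18 h incubation at 37 °C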); conditions: OD growth, at 11.9 µM, stronger effect = higher value
[26] = bacterial growth inhibitors – absorbance, counter-screen for AddAB inhibitor project, confirmation (AID 488956; in the data active = inhibition above about 25%); conditions: bacterial viability, absorbance (AddAB counterscreen); at 11.9 µM; stronger effect = higher value

Sequence of Toll-like receptor 9 (Homo sapiens) (Q9NR96 whole entry, looked up): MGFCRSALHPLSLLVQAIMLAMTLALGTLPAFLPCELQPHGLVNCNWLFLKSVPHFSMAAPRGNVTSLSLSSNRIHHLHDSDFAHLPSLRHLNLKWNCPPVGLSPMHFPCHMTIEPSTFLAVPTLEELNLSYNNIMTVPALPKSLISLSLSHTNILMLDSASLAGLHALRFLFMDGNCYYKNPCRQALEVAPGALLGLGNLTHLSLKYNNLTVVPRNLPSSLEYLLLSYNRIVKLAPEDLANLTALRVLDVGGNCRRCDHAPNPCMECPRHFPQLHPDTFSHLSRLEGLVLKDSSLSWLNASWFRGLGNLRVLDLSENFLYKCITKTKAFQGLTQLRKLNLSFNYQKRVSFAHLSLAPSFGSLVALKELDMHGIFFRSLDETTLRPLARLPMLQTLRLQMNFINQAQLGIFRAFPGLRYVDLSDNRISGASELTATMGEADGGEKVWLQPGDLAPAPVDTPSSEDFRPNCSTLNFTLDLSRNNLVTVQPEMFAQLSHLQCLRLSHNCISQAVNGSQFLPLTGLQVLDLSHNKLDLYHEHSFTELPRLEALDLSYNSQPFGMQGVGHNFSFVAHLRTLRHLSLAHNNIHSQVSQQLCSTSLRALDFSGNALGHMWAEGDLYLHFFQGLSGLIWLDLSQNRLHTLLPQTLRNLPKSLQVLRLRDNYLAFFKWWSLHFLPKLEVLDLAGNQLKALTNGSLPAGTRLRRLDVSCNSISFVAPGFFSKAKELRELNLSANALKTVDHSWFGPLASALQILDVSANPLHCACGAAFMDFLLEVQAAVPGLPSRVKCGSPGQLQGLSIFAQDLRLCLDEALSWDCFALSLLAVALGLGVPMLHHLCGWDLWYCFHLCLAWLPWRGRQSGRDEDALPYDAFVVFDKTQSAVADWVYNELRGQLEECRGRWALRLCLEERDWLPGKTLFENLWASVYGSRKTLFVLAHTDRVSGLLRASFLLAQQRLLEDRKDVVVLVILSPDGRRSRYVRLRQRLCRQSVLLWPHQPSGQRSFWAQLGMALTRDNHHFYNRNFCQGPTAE
Sequence of Platelet-activating factor acetylhydrolase (Homo sapiens) (Q13093 whole entry, looked up): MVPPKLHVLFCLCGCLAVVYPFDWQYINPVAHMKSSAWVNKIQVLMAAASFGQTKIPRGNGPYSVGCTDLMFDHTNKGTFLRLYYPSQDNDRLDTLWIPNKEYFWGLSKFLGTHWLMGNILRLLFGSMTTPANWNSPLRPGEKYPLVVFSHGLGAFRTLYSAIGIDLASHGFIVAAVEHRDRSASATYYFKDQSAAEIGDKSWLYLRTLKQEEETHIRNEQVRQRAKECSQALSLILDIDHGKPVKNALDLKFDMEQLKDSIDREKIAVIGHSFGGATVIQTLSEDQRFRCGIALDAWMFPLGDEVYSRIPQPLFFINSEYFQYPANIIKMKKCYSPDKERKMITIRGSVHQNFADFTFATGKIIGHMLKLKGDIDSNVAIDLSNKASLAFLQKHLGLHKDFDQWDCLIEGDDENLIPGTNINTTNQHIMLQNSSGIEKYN
Sequence of Protein-arginine deiminase type-4 (Homo sapiens) (Q9UM07 whole entry, looked up, the tested form may be a part): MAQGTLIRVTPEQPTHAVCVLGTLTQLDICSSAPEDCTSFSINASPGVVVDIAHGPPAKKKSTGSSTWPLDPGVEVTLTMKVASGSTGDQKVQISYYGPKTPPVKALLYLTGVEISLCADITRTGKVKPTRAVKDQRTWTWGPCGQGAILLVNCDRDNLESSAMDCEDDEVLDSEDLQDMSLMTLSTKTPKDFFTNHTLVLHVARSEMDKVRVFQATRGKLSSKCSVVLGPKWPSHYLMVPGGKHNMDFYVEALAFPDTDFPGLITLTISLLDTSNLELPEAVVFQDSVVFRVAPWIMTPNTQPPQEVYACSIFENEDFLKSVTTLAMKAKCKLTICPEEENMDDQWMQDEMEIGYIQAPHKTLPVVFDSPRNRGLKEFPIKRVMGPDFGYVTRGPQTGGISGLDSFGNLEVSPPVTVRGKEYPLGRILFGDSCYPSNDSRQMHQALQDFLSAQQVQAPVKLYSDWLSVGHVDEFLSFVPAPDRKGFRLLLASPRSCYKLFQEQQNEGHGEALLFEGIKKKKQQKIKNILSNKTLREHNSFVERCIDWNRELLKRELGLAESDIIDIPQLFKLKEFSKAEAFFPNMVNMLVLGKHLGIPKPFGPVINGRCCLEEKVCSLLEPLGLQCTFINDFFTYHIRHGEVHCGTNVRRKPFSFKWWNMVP
Sequence of Insulin-degrading enzyme (Homo sapiens) (P14735 whole entry, looked up): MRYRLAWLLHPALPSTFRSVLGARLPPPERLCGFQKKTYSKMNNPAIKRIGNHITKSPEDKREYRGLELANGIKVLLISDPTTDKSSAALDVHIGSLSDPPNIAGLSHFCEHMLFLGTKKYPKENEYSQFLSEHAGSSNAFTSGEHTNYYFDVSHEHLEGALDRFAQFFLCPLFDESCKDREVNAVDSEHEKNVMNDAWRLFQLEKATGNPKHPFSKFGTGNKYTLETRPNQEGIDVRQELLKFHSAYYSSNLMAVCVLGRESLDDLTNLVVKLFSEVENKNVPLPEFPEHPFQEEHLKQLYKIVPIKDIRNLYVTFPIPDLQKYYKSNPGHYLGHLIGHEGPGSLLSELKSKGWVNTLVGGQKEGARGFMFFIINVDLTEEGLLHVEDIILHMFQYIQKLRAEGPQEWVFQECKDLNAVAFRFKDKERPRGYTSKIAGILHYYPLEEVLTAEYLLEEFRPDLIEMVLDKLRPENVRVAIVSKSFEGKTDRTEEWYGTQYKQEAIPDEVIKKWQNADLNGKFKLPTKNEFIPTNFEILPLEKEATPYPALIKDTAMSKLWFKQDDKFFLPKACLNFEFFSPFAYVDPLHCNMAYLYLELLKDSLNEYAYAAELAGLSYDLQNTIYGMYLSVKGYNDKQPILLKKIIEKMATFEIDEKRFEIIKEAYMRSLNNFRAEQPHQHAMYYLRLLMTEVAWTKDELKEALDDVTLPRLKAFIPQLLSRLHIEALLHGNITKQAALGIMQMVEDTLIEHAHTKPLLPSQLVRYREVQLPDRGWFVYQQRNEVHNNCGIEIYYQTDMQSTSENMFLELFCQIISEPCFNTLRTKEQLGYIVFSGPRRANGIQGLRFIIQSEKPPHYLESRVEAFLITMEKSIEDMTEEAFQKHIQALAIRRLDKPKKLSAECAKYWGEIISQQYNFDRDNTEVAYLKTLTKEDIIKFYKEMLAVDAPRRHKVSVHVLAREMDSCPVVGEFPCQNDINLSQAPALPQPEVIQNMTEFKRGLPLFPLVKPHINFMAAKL
Sequence of Receptor-interacting serine/threonine-protein kinase 2 (Homo sapiens) (O43353 whole entry, looked up): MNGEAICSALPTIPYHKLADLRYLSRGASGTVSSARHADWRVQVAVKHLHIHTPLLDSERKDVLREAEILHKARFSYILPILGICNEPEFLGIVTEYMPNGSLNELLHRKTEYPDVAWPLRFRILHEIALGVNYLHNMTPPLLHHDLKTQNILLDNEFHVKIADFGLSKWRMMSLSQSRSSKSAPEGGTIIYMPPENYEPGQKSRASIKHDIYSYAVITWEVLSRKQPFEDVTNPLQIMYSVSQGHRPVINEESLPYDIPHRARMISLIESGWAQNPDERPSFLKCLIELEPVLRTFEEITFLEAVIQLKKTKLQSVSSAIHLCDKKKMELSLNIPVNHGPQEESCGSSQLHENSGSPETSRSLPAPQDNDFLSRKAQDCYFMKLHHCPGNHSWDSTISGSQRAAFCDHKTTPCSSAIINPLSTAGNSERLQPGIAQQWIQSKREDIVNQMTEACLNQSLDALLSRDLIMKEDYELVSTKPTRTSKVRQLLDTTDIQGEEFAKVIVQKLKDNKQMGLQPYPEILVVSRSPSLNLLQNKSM
Sequence of Oxysterols receptor LXR-beta (Homo sapiens) (P55055 whole entry, looked up, the tested form may be a part): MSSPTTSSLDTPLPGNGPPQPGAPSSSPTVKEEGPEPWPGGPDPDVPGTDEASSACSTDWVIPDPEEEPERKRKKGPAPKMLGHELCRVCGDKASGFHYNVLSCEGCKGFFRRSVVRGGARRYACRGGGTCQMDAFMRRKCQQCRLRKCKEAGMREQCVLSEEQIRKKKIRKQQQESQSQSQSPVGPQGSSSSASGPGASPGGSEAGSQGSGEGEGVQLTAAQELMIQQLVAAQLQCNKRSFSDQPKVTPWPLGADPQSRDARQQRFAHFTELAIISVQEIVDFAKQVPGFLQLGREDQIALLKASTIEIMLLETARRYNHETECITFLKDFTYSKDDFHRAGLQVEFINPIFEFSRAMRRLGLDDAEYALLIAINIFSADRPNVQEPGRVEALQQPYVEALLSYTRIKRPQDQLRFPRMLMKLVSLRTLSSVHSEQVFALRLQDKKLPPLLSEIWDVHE
Sequence of COUP transcription factor 2 (Homo sapiens) (P24468 whole entry, looked up): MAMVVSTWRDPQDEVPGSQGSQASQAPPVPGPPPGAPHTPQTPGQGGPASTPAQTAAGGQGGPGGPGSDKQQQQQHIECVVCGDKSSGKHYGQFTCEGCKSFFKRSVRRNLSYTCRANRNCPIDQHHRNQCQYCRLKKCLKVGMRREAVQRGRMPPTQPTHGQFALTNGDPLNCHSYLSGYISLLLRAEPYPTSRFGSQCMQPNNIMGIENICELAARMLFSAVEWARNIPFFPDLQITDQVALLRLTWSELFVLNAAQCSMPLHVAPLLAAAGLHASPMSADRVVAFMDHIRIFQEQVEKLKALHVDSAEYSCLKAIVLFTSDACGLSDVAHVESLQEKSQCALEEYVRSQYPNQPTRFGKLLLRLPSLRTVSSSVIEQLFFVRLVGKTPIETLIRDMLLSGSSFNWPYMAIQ
Sequence of Photoreceptor-specific nuclear receptor (Homo sapiens) (Q9Y5X4 whole entry, looked up): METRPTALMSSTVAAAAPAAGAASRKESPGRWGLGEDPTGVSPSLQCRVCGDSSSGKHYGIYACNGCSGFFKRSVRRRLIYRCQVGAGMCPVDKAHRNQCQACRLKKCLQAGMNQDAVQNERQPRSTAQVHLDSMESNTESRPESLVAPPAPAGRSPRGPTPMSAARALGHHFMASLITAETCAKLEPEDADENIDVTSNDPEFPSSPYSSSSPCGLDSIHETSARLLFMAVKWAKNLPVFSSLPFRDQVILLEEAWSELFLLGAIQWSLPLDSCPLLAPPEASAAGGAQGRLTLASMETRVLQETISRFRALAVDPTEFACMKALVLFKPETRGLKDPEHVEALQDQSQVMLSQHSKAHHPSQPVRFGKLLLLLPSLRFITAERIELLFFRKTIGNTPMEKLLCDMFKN

With `COc1ccc(C(=O)Nc2nc(-c3ccc(S(=O)(=O)N4CCOCC4)cc3)cs2)cc1` the inhibition [1] was 3.32%, the inhibition [2] was 68.2% (active) and the inhibition [3] was 18.9% (active). The inhibition [4] was -12.4%, the inhibition [5] was -5.9% and the inhibition [6] was 16.2%. The inhibition [7] was 21.5%, the inhibition [8] was -11.1% and the inhibition [9] was 40.2% (active).

With `Fc1ccc2[nH]c3c(N4CCSCC4)ncnc3c2c1` the inhibition [1] was 7.91%, the inhibition [2] was 49.2% (active) and the inhibition [10] was 84.4% (active). For the same compound, the inhibition [11] was 63.2%, the inhibition [8] was 4.31% and the inhibition [9] was 48% (active).

With `Cc1cc(C(=O)CSc2nc(N)cc(=O)[nH]2)c(C)n1-c1cccc(F)c1` the inhibition [12] was 51.8% (active).

With `O=C(Nc1nc(-c2ccco2)c(-c2ccco2)s1)c1ccco1` the inhibition [12] was 17.3%.

`Cc1ccccc1-n1c(SCC(=O)Nc2cccc3ccccc23)nc(O)cc1=O` gave an inhibition [12] of 4.9%.

With `COc1cccc(/C=N/NC(=O)c2[nH]nc3c2CCc2ccccc2-3)c1O` the inhibition [12] was 38.9% (active).

For `CCc1ccc(CN(C)C(=O)CCc2nnc(-c3ccc(-c4ccccc4)cc3)o2)nc1`, the inhibition [12] was 11.8%.

In the case of `O=C(/C=C(O)/C=C/c1ccc(O)cc1)/C=C/c1ccc(O)cc1`, the inhibition [1] is reported as 50% (active), the inhibition [2] is reported as 7.11% and the inhibition [13] is reported as 31.6% (active). The inhibition [14] was 39.7% (active), the inhibition [15] was 42.9% and the inhibition [16] was 6.33%. The inhibition [17] was 64.2% (active) and the inhibition [18] was 65.5% (active).

With `CC(C)C1N=C2c3ccccc3N=C(SCC(=O)c3ccc(O)c(O)c3)N2C1=O` (centres undefined) the inhibition [12] was 54.5% (active) and the inhibition [19] was 57% (active).

In the case of `Cc1ccc(/C=N/NC(=O)c2cc3ccccc3cc2O)o1`, the inhibition [12] is reported as 9.89% and the inhibition [19] is reported as 38.8% (active).

For `CC(=O)N1CCN(C(=O)c2cc(-c3ccc(C)o3)nc3ccccc23)CC1`, the inhibition [12] was 5.07%.

For `N#CC1=C(N)Oc2c(sc3ccccc23)C1c1ccco1` (centres undefined), the inhibition [1] was 55.6% (active), the inhibition [2] was 39.4% (active) and the activation [20] was -0.13%. It also gave an activation [21] of 1.83%.

For `Cc1ccc(-c2noc(CSc3nnc(-c4ccncc4)n3-c3ccc(F)cc3)n2)cc1`, the inhibition [12] was 1.52%.

Work on `CCCCC(=O)Nc1ccc2c(c1)C(=O)NC2=O` yielded an inhibition [12] of 4.81%.

Compound `Oc1ccc(N=Nc2nccs2)c(O)c1` has an inhibition [12] of 5.09%.

`CC1CCCCC1NC(=O)COC(=O)Cc1ccc(Cl)cc1` (centres undefined) showed an inhibition [12] of 22.3%.

In the case of `COc1ccc(/C=C/C(=O)c2cc(Br)ccc(=O)c2O)cc1`, the inhibition [12] is reported as 20.5%.

In the case of `CCN1CCCC1CNc1ncnc2c1[nH]c1ccc(F)cc12` (centres undefined), the inhibition [1] is reported as 3.64% and the inhibition [2] is reported as 8.81%.

For `Cc1ccc(-n2c(C)cc(/C=C(\C#N)C(=O)NCC3CCCO3)c2C)cc1` (centres undefined), the inhibition [12] was 63.7% (active).

In the case of `COc1cc(/C=C(\C#N)c2nc3c(s2)CC(C)CC3)ccc1O` (centres undefined), the inhibition [1] is reported as 161% (active), the inhibition [2] is reported as 11.3% and the inhibition [14] is reported as 7.82%. The inhibition [15] was 17%, the inhibition [16] was 0.65% and the inhibition [17] was 29.5% (active). The inhibition [18] was 39.6% (active).

Compound `Cc1ccc(S(=O)(=O)NCc2csc(C)n2)c(C)c1` has an inhibition [12] of 2.33%.

With `COc1ccc(N=C(C)c2sc3ccccc3c2O)cc1` the inhibition [1] was 56.1% (active), the inhibition [2] was 15.2% and the activation [22] was 18.6% (active). The activation [23] was 0.76%.

For `Oc1c(Br)cc(/C=N/NC(=S)NCC2CCCO2)cc1Br` (centres undefined), the inhibition [12] was 36.3% (active).

In the case of `Nc1c(C(=O)c2cccs2)sc2nsc(SCCN3CCCCC3)c12`, the inhibition [1] is reported as 54.9% (active), the inhibition [2] is reported as 18.4% and the inhibition [14] is reported as 31.7% (active). The inhibition [15] was 27.5%, the inhibition [16] was 10.9% (active) and the inhibition [17] was 19.8%. The inhibition [18] was 36.9% (active).

Work on `COc1cc(C2CC(=O)N3CN(Cc4ccccc4)CSC3=C2C#N)ccc1OCc1ccccc1` (centres undefined) yielded an inhibition [12] of 14.2%.

In the case of `O=C(Oc1c(-c2ccco2)oc2ccccc2c1=O)c1cccnc1`, the inhibition [1] is reported as 93% (active) and the inhibition [2] is reported as 8.69%.

`COc1cccc(CNC(=O)CCC2CCCN(C(=O)c3ccc(F)c(Cl)c3)C2)c1` (centres undefined) gave an inhibition [12] of 17.2%.

In the case of `CN(C)S(=O)(=O)c1cccc(-c2nn(-c3ccccc3)cc2/C=C2\SC(=S)N(CC(=O)O)C2=O)c1`, the inhibition [12] is reported as 40.4% (active) and the inhibition [3] is reported as 2.15%.

For `COCC(C)NC(=O)c1ccc(-n2nc(C(F)(F)F)cc2-c2cccs2)cc1` (centres undefined), the inhibition [12] was 23.6%.

For `O=C(O)C(c1ccccc1)N1C(=O)/C(=C\c2ccc(-c3cccc(Cl)c3)o2)SC1=S` (centres undefined), the inhibition [12] was 55.4% (active).

With `CCOc1ccc(NS(=O)(=O)c2ccc(C(=O)NCC(c3ccccc3OC)N3CCCC3)cc2)cc1` (centres undefined) the inhibition [12] was 45.4% (active).

`Cn1c(Nc2cccc(Cl)c2)nc2ccccc21` gave an inhibition [3] of 4.71%.

`C=CCN(C(=O)Nc1ccc2oc(C)nc2c1)c1ccccc1` showed an inhibition [3] of -3.81%.

In the case of `CC1CCCN(C(=O)c2ccc3c(c2)C(=O)N(CCC2=CCCCC2)C3=O)C1` (centres undefined), the inhibition [24] is reported as -4.68%, the inhibition [25] is reported as -0.96% and the inhibition [26] is reported as -2.15%.
